From PubChem BioAssay (NCATS)
Inconclusive results are not listed. Unmarked numbers belong to inactive results. Active and inactive are the calls of the source. The call rests on the fitted dose curve; in most records, active means well fitted inhibition curve with a large enough effect; inconclusive means small, poorly fitted or top-dose-only effect; inactive means flat fitted curve, though single readings scatter.

Each compound was assayed against Calcium and integrin-binding protein 1 (Homo sapiens) (UniProt Q99828) (assay: Primary qHTS for Identification of Calcium Integrin Binding Protein 1 (CIB1) Competitor (AID 1508620;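 on activity change, negative = inhibition: GST tagged CIB1 binding a fluorescein labelled alphaIIb integrin peptide tracer; top concentration of the series differs between compounds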)). Conditions: CIB1-GST / FITC-alphaIIb peptide fluorescence polarization; series mostly up to 114 µM; activity change, negative = inhibition: at the top concentration.
Calcium and integrin-binding protein 1 (Homo sapiens), sequence (Q99828 whole entry, looked up): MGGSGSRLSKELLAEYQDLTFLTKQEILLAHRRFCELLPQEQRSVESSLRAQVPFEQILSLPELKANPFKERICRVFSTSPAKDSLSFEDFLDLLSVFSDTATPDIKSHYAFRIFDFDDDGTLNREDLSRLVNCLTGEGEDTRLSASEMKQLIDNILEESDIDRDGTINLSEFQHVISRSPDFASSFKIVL
Method in brief: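 Fluorescence polarization competition: CIB1-GST (1 uM final) preincubated with compound 15 min at room temperature, then FITC-labeled alphaIIb peptide (100 nM final) added for another 15 min. Polarization read at Ex 480/Em 540.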
On the % scale 0 is the no-effect control and ±100 the full control effect; potency means the concentration at half of the fitted maximal effect.

SMILES | activity change, negative = inhibition | Potency
O=C(O)c1sc2c(c1-c1nc3ccccc3s1)CCNC2 | -0.636% | –
Cc1cc(C)nc(NC(=S)N2CCN(c3ccc4nsnc4c3)CC2)c1 | – | 50.1 µM (active)
O=Cc1nc(Nc2cc(F)cc(F)c2)nc(NC2CCCC2)n1 | -15.3% | –
Cc1cc(C)nc(NC(=S)N2CCN(c3cc(Cl)c(Cl)cc3Cl)CC2)c1 | -8.14% | –
COc1ccc(C(=O)N(Cc2ccccc2)Cc2ccccc2)c(O)c1 | 0.72% | –
NC(=O)C1CCN(c2nc(-c3cccnc3)cs2)CC1 | -3.29% | –
CCC(=O)NC(c1cc(Cl)c2cccnc2c1O)C(C)C (configuration not stated) | -8.8% | –
COc1ccnc(NC(=S)N2CCN(c3ccc4ccccc4n3)CC2)c1 | -10.9% | –
CC(=O)NC(c1ccco1)c1cc(Cl)c2ccc(Cl)nc2c1O (configuration not stated) | -16.3% | –
O=S(=O)(c1ccccc1)N1CCN(c2nc(-c3ccc(Br)cc3)cs2)CC1 | 5.29% | –
Cc1ccc(N[S+](=O)([O-])c2cc3c(cc2Cl)NC(=O)CO3)cc1Br | -5.18% | –
CN1C(=O)Cc2cc([S+](=O)([O-])N3CCN([S+](=O)([O-])c4c(F)cccc4F)CC3)ccc21 | -7% | –
Cc1cc(-c2nc(Nc3ccc(F)c(F)c3)c3ccccc3n2)ccn1 | 14.4% | –
c1csc(CCNc2ncnc3ccc(-c4ccc5c(c4)OCO5)cc23)c1 | 27.3% | –
N=c1c2c(ncn1-c1ccccc1)Oc1ccc3ccccc3c1C2c1ccc2c(c1)CCO2 (configuration not stated) | 65.5% | –
COc1ccc(CN(Cc2ccccc2)C(=O)c2ccccc2N)cc1COc1ccc(NC(C)=O)cc1 | 5.65% | –
CS(=O)(=O)c1ccc(C(=O)OCC#CCSc2nnc(-c3cccc4ccccc34)o2)cc1 | 4.63% | –
